In all, about 33,000 sequences were measured (“normalized occupancy”: median about 0.075, highest 2% from about 0.095 on). The entries come from a sample that favours the highest values as a whole.

MaxL homodimer, sequence (P61244 whole entry): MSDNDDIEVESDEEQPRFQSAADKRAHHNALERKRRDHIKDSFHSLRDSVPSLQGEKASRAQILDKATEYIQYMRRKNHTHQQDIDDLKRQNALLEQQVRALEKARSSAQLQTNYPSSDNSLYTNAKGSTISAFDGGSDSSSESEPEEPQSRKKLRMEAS

The target of this test is MaxL homodimer (Homo sapiens, UniProt P61244 1-160). Description: universal protein-binding microarray (PBM); PBS-based mixture, 10 nM His-tagged protein dimer, 2% milk, 200 ng/uL BSA, 50 ng/uL salmon testes DNA, 0.02% TX-100; detection with Alexa 488 anti-His antibody;; high values mean tight binding. The following applies: protein: recombinant; tags: C-terminal His-tag (pET21a); chain copies: 2; dsDNA, one strand shown. Put shortly:
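Agilent 4 x 44 K arrays carrying the 'all 10-mer' universal design were incubated with His-tagged protein dimer at 10 nM. Protein that bound was tagged using fluorophore-conjugated anti-His antibody at 10 ng/μL, and a GenePix 4400A scanned the arrays to give an intensity for every 8-mer. Each binding occupancy value expresses an intensity relative to the top-ranked intensity.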
With ACGCCATA, the binding signal is 0.0812 normalized occupancy.
CTGGGGAA: the binding signal was 0.0741 normalized occupancy.
ATTGAAAT: the binding signal is 0.0772 normalized occupancy.
With ATCGTGTG the figure was 0.0889 normalized occupancy; with CGCCACAA, 0.076 normalized occupancy; with GACCACCA, 0.0803 normalized occupancy.
Turning to GAATGCGC, the binding signal amounted to 0.075 normalized occupancy.
With CCACCTGA, the binding signal was determined as 0.099 normalized occupancy.
ATGACTAC: the binding signal came to 0.0811 normalized occupancy.
ACTATAAC: the binding signal came out at 0.0847 normalized occupancy.
As for AACGCGTG, the binding signal stood at 0.123 normalized occupancy.
Consider AGGCACAG, for which the binding signal amounted to 0.075 normalized occupancy.
The figure for ATTAGCGG is 0.0719 normalized occupancy; for CTCCACGA it is 0.0817 normalized occupancy; for AATGCTAC it is 0.0772 normalized occupancy.
The figure for GAACACGC is 0.108 normalized occupancy; for TAACCACA it is 0.0809 normalized occupancy.
On to ACCATGCC, for which the binding signal was 0.0954 normalized occupancy.
For the sequence ACTTTACC, the binding signal is 0.0744 normalized occupancy.
The figure for CACACGTG is 0.553 normalized occupancy.
The figure for CCACGCAG is 0.0904 normalized occupancy; for CACGCCTC it is 0.0974 normalized occupancy; for AAGTATAG it is 0.0813 normalized occupancy.
In the case of TACATGTA, the binding signal was determined as 0.0978 normalized occupancy.
With CGCGACGA the figure was 0.0728 normalized occupancy; with ACGCCGAA, 0.0725 normalized occupancy; with ACCCGCTG, 0.0761 normalized occupancy.
With CGCAATCC, the binding signal is 0.0789 normalized occupancy.
On to CCGCGAGG, for which the binding signal came to 0.0805 normalized occupancy.
On to ACATGAGC, for which the binding signal was 0.0906 normalized occupancy.
In the case of GTACGGAA, the binding signal was 0.0756 normalized occupancy.
ACCATGAG: the binding signal was 0.0976 normalized occupancy.
CAACATCG: the binding signal was determined as 0.0784 normalized occupancy.
In the case of ATCACGGC, the binding signal came to 0.0739 normalized occupancy.
For AGGAGATG, the binding signal came to 0.0762 normalized occupancy.
As for GCACACGA, the binding signal was 0.0896 normalized occupancy.
For AGTGCTAG, the binding signal worked out at 0.0731 normalized occupancy.
Take ATTAAGGA: the binding signal amounted to 0.0744 normalized occupancy.
As to GTAGTCTA, the binding signal was found to be 0.0723 normalized occupancy.
For AACATCTG, the binding signal was found to be 0.0767 normalized occupancy.
On to CCATGTCC, for which the binding signal turned out to be 0.0824 normalized occupancy.
For CTGCGTGC, the binding signal was found to be 0.0861 normalized occupancy.
As to CCGCATAA, the binding signal is 0.0821 normalized occupancy.
In the case of CGCGCACG, the binding signal is 0.0959 normalized occupancy.
TATGAATA: the binding signal came to 0.0823 normalized occupancy.
The figure for ATTTATGC is 0.0838 normalized occupancy.
For AAAGAGGA, the binding signal stood at 0.0738 normalized occupancy.
With CACCCATA, the binding signal came to 0.0892 normalized occupancy.
The figure for AGGTGGGC is 0.0818 normalized occupancy; for AGATGCTA it is 0.0746 normalized occupancy.
As for GTTCTCCA, the binding signal worked out at 0.0767 normalized occupancy.
The figure for AACTGTAC is 0.0732 normalized occupancy; for CACGGGGA it is 0.0894 normalized occupancy.
ATGCATTC: the binding signal worked out at 0.0908 normalized occupancy.
Consider AGTGGGTG, for which the binding signal is 0.0863 normalized occupancy.
Turning to CAACGTTA, the binding signal is 0.0767 normalized occupancy.
In the case of CCCGTCCC, the binding signal stood at 0.0747 normalized occupancy.
Take CCGTGCGC: the binding signal was found to be 0.0813 normalized occupancy.
Regarding AGAGGCGA, the binding signal is 0.0756 normalized occupancy.
With TGAGTTAA, the binding signal stood at 0.078 normalized occupancy.
With CGACATTC the figure was 0.0758 normalized occupancy; with ACCGTCCA, 0.0727 normalized occupancy; with AGCTGCCA, 0.0736 normalized occupancy.
With CGATGCTC the figure was 0.0773 normalized occupancy; with ACAAACCT, 0.0779 normalized occupancy; with CAGCAGAG, 0.0727 normalized occupancy.
With TCAGGCAA, the binding signal was 0.0718 normalized occupancy.
Turning to AATATGGG, the binding signal amounted to 0.0882 normalized occupancy.
Turning to AGCATTTC, the binding signal came out at 0.0792 normalized occupancy.
For the sequence AGATACAC, the binding signal was determined as 0.0831 normalized occupancy.
Turning to CACCACGC, the binding signal came to 0.119 normalized occupancy.
Regarding GCGTGGGA, the binding signal stood at 0.125 normalized occupancy.
The figure for AATGTCAA is 0.0742 normalized occupancy; for CACATGGG it is 0.166 normalized occupancy.
The figure for CAAATGAG is 0.0793 normalized occupancy; for CCGTGGAG it is 0.0796 normalized occupancy.
The figure for AGACGACA is 0.0751 normalized occupancy; for ACGCTGTA it is 0.0841 normalized occupancy; for ACTTTGTG it is 0.0718 normalized occupancy.
Turning to CAATGTGC, the binding signal is 0.0924 normalized occupancy.
For the sequence CTATGCGC, the binding signal amounted to 0.075 normalized occupancy.
In the case of CCTAGAAC, the binding signal was 0.0744 normalized occupancy.
For TGATAGAA, the binding signal came out at 0.0854 normalized occupancy.
The figure for GATGTGGA is 0.0847 normalized occupancy.
As to ATCGCATC, the binding signal stood at 0.0742 normalized occupancy.
The figure for AGCGTGCG is 0.109 normalized occupancy.
As for ACCATGCT, the binding signal was 0.123 normalized occupancy.
The figure for ACATGCTA is 0.106 normalized occupancy; for AAGATCTT it is 0.0757 normalized occupancy.
For the sequence ACGTTGAC, the binding signal was found to be 0.0793 normalized occupancy.
On to GCCACGCC, for which the binding signal came to 0.0925 normalized occupancy.
In the case of AAGTGTAA, the binding signal was determined as 0.0802 normalized occupancy.
Take GAACCAAC: the binding signal stood at 0.0752 normalized occupancy.
On to CCCCAAAA, for which the binding signal worked out at 0.0734 normalized occupancy.
On to CATGTGGA, for which the binding signal stood at 0.157 normalized occupancy.
Turning to GAACACAA, the binding signal was determined as 0.0743 normalized occupancy.
On to CGGATGCC, for which the binding signal came to 0.0725 normalized occupancy.
The figure for CAGGTGAC is 0.0878 normalized occupancy; for ATGTTGCA it is 0.0888 normalized occupancy.
Consider AAATAGCA, for which the binding signal came out at 0.0843 normalized occupancy.
Take CAGAAGAC: the binding signal came out at 0.0718 normalized occupancy.
Regarding ATACATGG, the binding signal came to 0.0876 normalized occupancy.
The figure for GCACGCCA is 0.0859 normalized occupancy.
With CACCCGTA the figure was 0.0782 normalized occupancy; with ACACGCAT, 0.0976 normalized occupancy; with ATGCCACA, 0.0905 normalized occupancy.
With CGCATGCA the figure was 0.122 normalized occupancy.
As to GGGCTGTA, the binding signal stood at 0.0762 normalized occupancy.
As for CCCCGCAG, the binding signal is 0.072 normalized occupancy.
The figure for AAATTGCA is 0.0733 normalized occupancy; for CACGAGTG it is 0.0961 normalized occupancy.
In the case of CTAATATA, the binding signal was determined as 0.0824 normalized occupancy.

For the origin of these results see paper PMC4242493, “Sequence specificity incompletely defines the genome-wide occupancy of Myc”.
